Activity calls are given as the source filed them.
Columns and labels:
[1] = E. coli DRC41 culture turbidity changes, primary screen, E. coli filamentation inducer project, strain DRC41, OD650, 48 h (AID 1152);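 further: E. coli MC1000 strain DRC41 lacking acrAB efflux pump and sulA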; details: E. coli DRC41 (acrAB sulA), higher = more signal, called active from +8 up or from −8 down
[2] = small-molecule binders of probe aLefty1, primary screen, biochemical, small-molecule microarray, 635/667 nm fluorescence (AID 1153); details: higher = more signal;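 further: score merges spot fluorescence with signal-to-noise ratio from the scanned slide images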
[3] = PSAC antagonists in infected red cells, primary screen, cell-based, P. falciparum Indochina, OD700, 1 h (AID 1154); details: P. falciparum Indochina infected RBC osmotic lysis, higher = more signal, called active from +8 up or from −8 down
[4] = PSAC antagonists in infected red cells, primary screen, cell-based, P. falciparum Indochina, OD700, 2 h (AID 1155);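 further: lysis reports solute entry through the parasite surface anion channel PSAC; channel blockers reduce lysis of infected cells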; details: P. falciparum Indochina infected erythrocytes, osmotic lysis OD700; higher = more signal, called active from +8 up or from −8 down
[5] = osmotic lysis modulators in infected erythrocytes, primary screen, PSAC antagonist project, cell-based, P. falciparum Indochina, OD700, 3 h (AID 1156); details: higher = more signal, called active from +8 up or from −8 down
[6] = PSAC antagonists in infected red cells, primary screen, cell-based, P. falciparum Indochina, OD700, 18 h (AID 1157); details: P. falciparum Indochina infected erythrocytes, osmotic lysis OD700, 18 h; higher = more signal, called active from +8 up or from −8 down
[7] = modulators of S6 phosphorylation in cells, primary screen, cell-based, A549, cytoblot, luminescence, serum-stimulated (AID 1158); details: A549 phospho-S6 cytoblot, 5 h, higher = more signal;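 further: serum-stimulated A549 lung adenocarcinoma cells; signal is phosphorylated S6 detected by cytoblot immunostaining with HRP secondary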
[8] = target: NADPH oxidase 2 (Homo sapiens) (UniProt P04839); assay: NOX2-dependent H2O2 signal modulators, primary screen, NOX inhibitor project, cell-based, HEK293-NOX2, PMA-stimulated, Amplex Red fluorescence (AID 1159); details: 45 min, higher = more signal, called active from +8 up or from −8 down; further: test concentration not given here
[9] = target: NADPH oxidase 4 (Homo sapiens) (UniProt Q9NPH5); assay: NOX4-dependent H2O2 signal modulators, primary screen, NOX inhibitor project, cell-based, HEK293-NOX4, tetracycline-induced, Amplex Red fluorescence (AID 1160); details: 45 min, higher = more signal, called active from +8 up or from −8 down
[10] = target: NADPH oxidase 5 (Homo sapiens) (UniProt Q96PH1); assay: NOX5-dependent H2O2 signal modulators, primary screen, NOX inhibitor project, cell-based, HEK293-NOX5, Amplex Red fluorescence (AID 1161); details: HEK293-NOX5, ionomycin, 45 min, higher = more signal
[11] = A549 cell viability effects, profiling panel, calcein-AM fluorescence, 48 h, basal (AID 1162); details: higher = more signal; further: test concentration not given here
[12] = adipocyte viability effects, profiling panel, cell-based, 3T3-L1 adipocytes, calcein-AM fluorescence, 48 h, basal (AID 1163); details: 3T3-L1 adipocytes viability, higher = more signal; further: test concentration not given here
[13] = HepG2 cell viability effects, profiling panel, calcein-AM fluorescence, 48 h, basal (AID 1164); details: higher = more signal; further: test concentration not given here
[14] = MM1S cell viability effects, profiling panel, calcein-AM fluorescence, 48 h, basal (AID 1165); details: higher = more signal;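 further: viability of MM1S multiple myeloma cells under basal unstimulated conditions; test concentration not given here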
[15] = basal RPMI8226 viability, no added stimulus, profiling panel, cell-based, calcein-AM fluorescence, 48 h, PK04 Diversity Set (AID 1166); details: RPMI8226 myeloma viability, higher = more signal;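 further: cells grown under basal conditions without added stimulus; test concentration not given here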
[16] = basal HepG2 mitochondrial membrane potential changes, profiling panel, cell-based, JC-1 fluorescence, 24 h, 100 nL compound (AID 1167); details: higher = more signal; further: test concentration not given here
[17] = basal 3T3-L1 adipocyte mitochondrial potential changes, profiling panel, cell-based, JC-1 fluorescence, 3T3-L1 adipocytes, 24 h, 100 nL compound (AID 1168); details: JC-1 mitochondrial fluorescence, higher = more signal, called active from +8 up or from −8 down; further: test concentration not given here
[18] = basal RPMI8226 mitochondrial membrane potential changes, profiling panel, cell-based, JC-1 fluorescence, 24 h, 100 nL compound (AID 1169); details: RPMI8226 myeloma, JC-1 mitochondrial potential fluorescence, higher = more signal; further: test concentration not given here
[19] = basal MM1S mitochondrial membrane potential changes, profiling panel, cell-based, JC-1 fluorescence, 24 h, 100 nL compound (AID 1170); details: higher = more signal; further: test concentration not given here
[20] = A549 lung cancer cell viability effects, profiling panel, resazurin fluorescence, 24 h, PK04 Diversity Set (AID 1171); details: higher = more signal, called active from +8 up or from −8 down; further: test concentration not given here

Chain of NADPH oxidase 2 (Homo sapiens) (P04839 whole entry, looked up): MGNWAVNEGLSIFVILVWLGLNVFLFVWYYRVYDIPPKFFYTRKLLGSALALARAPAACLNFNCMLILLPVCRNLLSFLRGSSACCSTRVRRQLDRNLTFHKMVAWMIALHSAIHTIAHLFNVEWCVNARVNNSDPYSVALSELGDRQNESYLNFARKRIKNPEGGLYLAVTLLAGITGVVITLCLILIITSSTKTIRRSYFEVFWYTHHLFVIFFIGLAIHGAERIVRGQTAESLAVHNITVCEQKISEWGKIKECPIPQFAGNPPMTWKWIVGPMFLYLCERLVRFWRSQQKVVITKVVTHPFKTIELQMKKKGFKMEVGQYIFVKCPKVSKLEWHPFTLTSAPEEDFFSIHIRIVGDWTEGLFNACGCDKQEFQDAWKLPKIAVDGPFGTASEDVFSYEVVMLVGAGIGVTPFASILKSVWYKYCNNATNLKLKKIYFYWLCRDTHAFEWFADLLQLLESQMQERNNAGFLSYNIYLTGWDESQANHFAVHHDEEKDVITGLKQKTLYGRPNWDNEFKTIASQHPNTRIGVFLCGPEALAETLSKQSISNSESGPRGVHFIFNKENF
Chain of NADPH oxidase 5 (Homo sapiens) (Q96PH1 whole entry, looked up): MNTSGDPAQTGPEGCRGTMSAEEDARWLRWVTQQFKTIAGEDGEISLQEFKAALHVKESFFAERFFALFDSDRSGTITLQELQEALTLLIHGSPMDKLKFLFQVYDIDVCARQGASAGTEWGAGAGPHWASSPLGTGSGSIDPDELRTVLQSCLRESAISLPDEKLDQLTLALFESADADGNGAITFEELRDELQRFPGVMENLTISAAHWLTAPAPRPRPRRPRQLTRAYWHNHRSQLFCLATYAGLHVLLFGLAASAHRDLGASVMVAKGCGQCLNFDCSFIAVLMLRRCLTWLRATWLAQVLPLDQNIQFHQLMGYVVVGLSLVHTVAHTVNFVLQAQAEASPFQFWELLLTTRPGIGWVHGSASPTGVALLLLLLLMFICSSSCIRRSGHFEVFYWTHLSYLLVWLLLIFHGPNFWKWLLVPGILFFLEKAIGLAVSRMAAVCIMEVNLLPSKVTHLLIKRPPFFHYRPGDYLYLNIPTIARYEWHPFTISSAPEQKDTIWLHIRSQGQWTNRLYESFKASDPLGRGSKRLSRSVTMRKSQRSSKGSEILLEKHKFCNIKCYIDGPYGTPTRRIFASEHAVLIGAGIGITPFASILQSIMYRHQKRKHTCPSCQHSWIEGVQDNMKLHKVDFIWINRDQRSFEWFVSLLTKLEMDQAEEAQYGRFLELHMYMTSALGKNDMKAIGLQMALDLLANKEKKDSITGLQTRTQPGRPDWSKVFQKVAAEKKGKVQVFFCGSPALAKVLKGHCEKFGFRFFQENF
Chain of NADPH oxidase 4 (Homo sapiens) (Q9NPH5 whole entry, looked up): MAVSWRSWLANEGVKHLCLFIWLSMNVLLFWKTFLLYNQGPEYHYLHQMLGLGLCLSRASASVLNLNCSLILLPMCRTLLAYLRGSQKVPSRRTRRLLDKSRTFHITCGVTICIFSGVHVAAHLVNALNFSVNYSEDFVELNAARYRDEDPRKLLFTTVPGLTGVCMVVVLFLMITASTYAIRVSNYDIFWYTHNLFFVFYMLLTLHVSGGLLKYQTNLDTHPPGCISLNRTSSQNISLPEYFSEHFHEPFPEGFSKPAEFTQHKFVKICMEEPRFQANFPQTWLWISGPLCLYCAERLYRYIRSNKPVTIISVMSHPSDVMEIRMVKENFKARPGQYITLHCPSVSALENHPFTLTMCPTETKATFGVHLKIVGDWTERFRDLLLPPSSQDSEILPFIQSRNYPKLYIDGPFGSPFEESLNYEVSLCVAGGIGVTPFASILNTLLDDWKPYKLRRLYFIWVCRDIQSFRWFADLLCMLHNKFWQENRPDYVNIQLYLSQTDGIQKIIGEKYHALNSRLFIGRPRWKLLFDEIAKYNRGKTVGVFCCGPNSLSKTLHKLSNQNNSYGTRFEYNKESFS

Row | Compound | z-score [1] | composite z-score [2] | z-score [3] | z-score [4] | z-score [5] | z-score [6] | z-score [7] | z-score [8] | z-score [9] | z-score [10] | z-score [11] | z-score [12] | z-score [13] | z-score [14] | z-score [15] | z-score [16] | z-score [17] | z-score [18] | z-score [19] | z-score [20]
1 | O=C1O[C@@H](c2ccccc2)[C@@H](c2ccccc2)N2[C@@H](c3ccccc3OCCO)[C@]3(C(=O)Nc4ccc(C#CC5(O)CCCCCC5)cc43)[C@@H](C(=O)N3CCN(c4ncccn4)CC3)[C@H]12 | 0.691 (inactive) | -0.0141 | 1.89 (inactive) | 1.66 (inactive) | 2.21 (inactive) | 1.18 (inactive) | -0.451 | 0.814 (inactive) | 0.343 (inactive) | 1.93 | -0.643 | 1.46 | 0.11 | -1.22 | -2.29 | -0.457 | 0.821 (inactive) | -1.04 | -0.796 | -0.697 (inactive)
2 | CC(CO)N1C(=O)[C@@H]2C3C(=O)OCCC/C=C\[C@H]3OC23C=CCN(CCN2CCOCC2)C(=O)[C@@H]13 (stereo not given in full) | 0.253 (inactive) | -0.348 | 0.901 (inactive) | 0.0448 (inactive) | 1.7 (inactive) | 0.01 (inactive) | 0.0058 | 0.238 (inactive) | -0.398 (inactive) | 1.05 | -0.31 | -0.414 | 0.755 | 1.92 | 0.435 | 0.559 | -0.109 (inactive) | 0.357 | -1.07 | -0.7 (inactive)
3 | COc1ccc([Si](C)(C)[C@@H]2[C@@H](CCn3cc(CCO)nn3)O[C@]3(C(=O)N(Cc4cccc(N5C(=O)c6cccc7cccc5c67)c4)c4ccccc43)[C@H]2C)cc1 | 0.259 (inactive) | -0.0011 | 4.42 (inactive) | 1.6 (inactive) | 1.22 (inactive) | -0.682 (inactive) | 1.16 | 1.58 (inactive) | 1.76 (inactive) | 1.3 | -2.01 | 1.32 | -4.46 | -2.86 | -4.41 | -0.414 | 1.02 (inactive) | -0.931 | -2.16 | -3.53 (inactive)
4 | CCOC(=O)[C@H]1C/C=C/C[C@H](C(=O)OCC)C(=O)O[C@H]2[C@@H](OC)O[C@H](CO)[C@@H](OC(=O)c3ccc(Br)cc3)[C@@H]2OC1=O | -0.365 (inactive) | -0.0349 | 2.35 (inactive) | 1.54 (inactive) | -0.128 (inactive) | 0.877 (inactive) | 0.0379 | -1.81 (inactive) | -0.145 (inactive) | -1.24 | 0.645 | -0.009 | 0.404 | -3.12 | -3.75 | -0.971 | -0.339 (inactive) | -0.935 | -1.3 | -1.92 (inactive)
5 | COCCCNC(=O)[C@@]1(Sc2ccc(C)cc2)CC(=O)N(Cc2ccccc2Cl)[C@@H]1c1ccc(CO)cc1 | 0.864 (inactive) | -0.0011 | 0.38 (inactive) | -0.91 (inactive) | 0.712 (inactive) | -1.83 (inactive) | 2.14 | -2.58 (inactive) | -1.22 (inactive) | -2.91 | 0.102 | 0.381 | -0.646 | 0.661 | -0.218 | -0.627 | -0.554 (inactive) | 0.118 | -2.29 | 1.76 (inactive)
6 | C=CCN1C(=O)[C@]2(Cc3ccccc3)N=C(c3ccc(OCCCO)cc3)O[C@@H]2c2ccccc21 | 0.567 (inactive) | 0.43 | 33.1 (active) | 30.1 (active) | 2.14 (inactive) | 10.2 (active) | -0.204 | -1.78 (inactive) | 0.46 (inactive) | 1.07 | 0.0386 | 0.146 | -1.62 | -3.02 | -3.91 | 0.822 | 2.21 (inactive) | -1.21 | -2.81 | -2.28 (inactive)
7 | CCCC[C@H]1C[C@@H]1[C@@H]1N(P(=O)(c2ccccc2)c2ccccc2)C[C@@](O)(c2ccccc2)CC12CC2 | -1.84 (inactive) | 0.404 | 2.07 (inactive) | 1.07 (inactive) | 0.425 (inactive) | 1.55 (inactive) | -0.443 | -0.476 (inactive) | -0.925 (inactive) | -2.1 | -3.9 | -0.228 | -5.35 | -3.29 | -4.7 | -2.84 | -0.556 (inactive) | -0.917 | -2.78 | 4.58 (inactive)
8 | CC#CC(=O)Oc1ccc(Br)cc1C=CC(=O)OCC | -1.17 (inactive) | 0.0386 | 25.5 (active) | 7.06 (inactive) | -0.189 (inactive) | 1.37 (inactive) | -0.27 | -1.86 (inactive) | -2.68 (inactive) | 0.227 | -2.1 | -1.04 | -2.88 | -3.18 | -4.08 | -1.65 | -0.315 (inactive) | -0.583 | -1.84 | -0.685 (inactive)
9 | COC(=O)c1c(CC[C@@H](CO)NC(=O)N[C@H](Cc2ccccc2)Cn2cc(-c3ccccn3)nn2)oc(C(C)=O)c1C(=O)OC | -0.72 (inactive) | -0.194 | 27.1 (active) | 12.7 (active) | 0.729 (inactive) | 1.41 (inactive) | 0.032 | -1.52 (inactive) | 0.594 (inactive) | 1.24 | 0.372 | 0.337 | -0.362 | 0.258 | -0.406 | -0.607 | -0.821 (inactive) | -0.0316 | -0.131 | -0.533 (inactive)

Reference: PubChem BioAssay
